Results reported in PubChem BioAssay (NCATS).
Inconclusive results are not listed. The source made the active and inactive calls. The call rests on the fitted dose curve; in most records, active means well fitted curve in the direction sought with a large enough effect; inconclusive means small, poorly fitted or top-dose-only effect, or another doubt; inactive means no such curve, though single readings can be large; an effect the other way counts as inactive or inconclusive.

How the values were obtained:
[1] = biological target: Calcium and integrin-binding protein 1 (Homo sapiens) (UniProt Q99828); experiment: Primary qHTS for Identification of Calcium Integrin Binding Protein 1 (CIB1) Competitor (AID 1508620);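 further: GST tagged CIB1 binding a fluorescein labelled alphaIIb integrin peptide tracer; top concentration of the series differs between compounds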
Chain of Calcium and integrin-binding protein 1 (Homo sapiens) (Q99828 whole entry, looked up): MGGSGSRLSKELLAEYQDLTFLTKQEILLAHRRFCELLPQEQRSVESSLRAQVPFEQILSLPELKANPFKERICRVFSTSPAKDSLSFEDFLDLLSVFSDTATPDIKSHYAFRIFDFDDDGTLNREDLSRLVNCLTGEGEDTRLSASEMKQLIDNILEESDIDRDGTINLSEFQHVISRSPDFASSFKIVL
Method in brief: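 Fluorescence polarization competition: GST-tagged CIB1 (1 uM final) preincubated with compound 15 min at room temperature, then FITC-labelled alphaIIb peptide (100 nM final) added. After 15 min at room temperature, polarization read at Ex 480/Em 540.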

[2] = Primary qHTS for inhibitors of nuclear receptor binding SET domain protein 2 (NSD2) in an isogenic RCH-ACV NSD2 p.E1099K mutant (9B) (AID 1645876); further: nearly all actives have a fitted effect of over 70% in size; further: potency means the concentration at half of the fitted maximal effect
[3] = Primary qHTS for inhibitors of nuclear receptor binding SET domain protein 2 (NSD2) in an RCH-ACV wild type WT cells (2C) (AID 1645877); further: nearly all actives have a fitted effect of over 70% in size; further: potency means the concentration at half of the fitted maximal effect

Cc1cc(F)c(C(=O)Nc2cccc(-c3nncn3C(C)C)n2)cc1-n1cnc(C2CC2)c1
Potency [1]: inactive
Potency [2]: 11.8 µM (active)
Potency [3]: 9.34 µM (active)

C=C1C(=O)O[C@@H]2/C=C(\C)CC/C=C(/C=O)[C@H](OC)[C@@H](OC(=O)C(C)C)[C@@H]12
Potency [1]: inactive
Potency [2]: 8.01 µM (active)
Potency [3]: 3.19 µM (active)

CC(C)C[C@@H]1NC(=O)[C@@H](Cc2ccccc2)NC(=O)C(CCCCCC(=O)C2CO2)NC(=O)[C@@H]2CCCCN2C1=O (some centres not stated)
Potency [1]: inactive
Potency [2]: 0.0709 µM (active)
Potency [3]: 0.0252 µM (active)

CC1(CO)CC2C(O)C3=C(CC(C)(O)C2C1)C(=O)OC3 (configuration not stated)
Potency [1]: inactive
Potency [2]: inactive
Potency [3]: inactive

C=C(C)C(=O)O[C@H]1/C(C=O)=C\CC/C(CO)=C/[C@H]2OC(=O)C(=C)[C@@H]2[C@@H]1OC
Potency [1]: inactive
Potency [2]: 11.3 µM (active)
Potency [3]: 2.53 µM (active)

CC(C)(CNC(=O)c1cccc(-c2noc(C(F)(F)F)n2)c1)c1coc(-c2ccccc2)n1
Potency [1]: inactive
Potency [2]: 20.9 µM (active)
Potency [3]: 23.5 µM (active)

O=C(NO)c1ccc(CC(=O)N(CCO)c2ccccc2)cc1
Potency [1]: inactive
Potency [2]: 16.3 µM (active)
Potency [3]: 14.5 µM (active)

CC(=O)OC1CC(C)C2(CCC3(CC(=O)OC3O)O2)C2(C)CCCC(C)(C)C12 (configuration not stated)
Potency [1]: inactive
Potency [2]: inactive
Potency [3]: inactive

Cc1nc2ccc(CN(C)c3ccc(C(=O)NC(CCC(=O)O)C(=O)O)s3)cc2c(=O)[nH]1 (configuration not stated)
Potency [1]: inactive
Potency [2]: 0.0092 µM (active)
Potency [3]: 0.0092 µM (active)

C=C1C(=O)OC2CC(C)C(CCC(C)=O)=CCC12 (configuration not stated)
Potency [1]: inactive
Potency [2]: 18.3 µM (active)
Potency [3]: 12.9 µM (active)

CN1C(=O)c2sccc2N(C)c2nc(Nc3ccc(S(N)(=O)=O)cc3)ncc21
Potency [1]: inactive
Potency [2]: 1.05 µM (active)
Potency [3]: 0.59 µM (active)

CC(C)C[C@@H]1NC(=O)[C@@H]2C[C@@]34C[C@@H]5[C@@]6(C)CCCC(C)(C)C6CC[C@@]5(C)N(c5ccccc53)[C@H]4N2C1=O (some centres not stated)
Potency [1]: inactive
Potency [2]: 3.55 µM (active)
Potency [3]: 3.99 µM (active)

Cc1cc(C(=O)Nc2cc(Oc3ccc4nc(NC(=O)C5CC5)cn4n3)ccc2C)n(C)n1
Potency [1]: inactive
Potency [2]: 13.2 µM (active)
Potency [3]: 9.34 µM (active)

Cc1cc2c(F)c(Oc3ncnn4cc(OCC(C)OC(=O)C(C)N)c(C)c34)ccc2[nH]1 (configuration not stated)
Potency [1]: inactive
Potency [2]: 9.34 µM (active)
Potency [3]: 8.33 µM (active)

COc1cccc(NCCC2(c3ccccc3)CC(C)(C)OC(C)(C)C2)c1
Potency [1]: inactive
Potency [2]: inactive
Potency [3]: inactive

CN[C@@H]1[C@H](O[C@H]2[C@H](O[C@@H]3[C@@H](O)[C@H](O)[C@@H](N=C(N)N)[C@H](O)[C@H]3N=C(N)N)O[C@@H](C)[C@]2(O)CO)O[C@@H](CO)[C@H](O)[C@H]1O
Potency [1]: inactive
Potency [2]: inactive
Potency [3]: inactive

COc1cc(/C=C2\CCCN([C@@H](C)c3ccc(F)cc3)C2=O)ccc1-n1cnc(C)c1
Potency [1]: inactive
Potency [2]: 11.5 µM (active)
Potency [3]: 12.9 µM (active)

C=C1C(=O)OC2/C=C(\C)CC/C=C(\C=O)C(OC)C(OC(=O)C(C)CC)C12 (configuration not stated)
Potency [1]: inactive
Potency [2]: 7.13 µM (active)
Potency [3]: 2.84 µM (active)

CCN(Cc1cc(Nc2nc(C)cn3c(-c4cn[nH]c4)cnc23)sn1)C(C)(C)CO
Potency [1]: inactive
Potency [2]: 0.0092 µM (active)
Potency [3]: 0.0082 µM (active)

COC(=O)Nc1cc(Nc2cc(NC3CC3)c3ncc(C#N)n3n2)c(Cl)c(N2CCN(C)CC2)c1
Potency [1]: inactive
Potency [2]: 0.742 µM (active)
Potency [3]: 0.372 µM (active)

CCc1cc(C(N)=O)ccc1-n1nc(C(C)C)c2c(-n3cnc(-c4cnn(C)c4)c3)ccnc21
Potency [1]: inactive
Potency [2]: 1.18 µM (active)
Potency [3]: 1.05 µM (active)

COC1CC(=O)C23C(=O)NC(Cc4c[nH]c5ccccc45)C2C(C)C2(C)OC2C3/C=C/CC(C)CC1O (configuration not stated)
Potency [1]: inactive
Potency [2]: 3.17 µM (active)
Potency [3]: 2.52 µM (active)

C/C=C(/C)C(=O)O[C@H]1C=C(CO)C(=O)[C@H](OC(=O)/C(C)=C/CO)[C@H]1C(C)C
Potency [1]: inactive
Potency [2]: 1.79 µM (active)
Potency [3]: 1.79 µM (active)

CC1(C)CC[C@]2(C(=O)O[C@@H]3O[C@H](CO)[C@@H](O)[C@H](O)[C@H]3O)CC[C@]3(C)C(=CCC4[C@@]5(C)CC[C@H](O[C@@H]6O[C@H](C(=O)O)[C@H](O)[C@H](O)[C@H]6O)C(C)(C)C5CC[C@]43C)[C@@H]2C1 (some centres not stated)
Potency [1]: inactive
Potency [2]: 6.08 µM (active)
Potency [3]: 5.41 µM (active)
